Compound activity: PubChem, National Center for Advancing Translational Sciences (NCATS)
Rows were chosen to be rich in hits. Some 3% of all compounds tested hit in one or more screens of this group.
A549 viability – kills or reduces viability of A549 cells in Nrf2 counter-screen. Potency, µM (doses to about 46 µM), most hits filed as inhibitors. AID 504648. actives 0.16% (n = 390,000). A549 ARE-Fluc cells, CellTiter-Fluor viability, 18-24 h
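A549 ARE-Fluc cells in 5% FBS OPTI-MEM, 5000 cells/well, rested 2 h then exposed to compounds in concentration-response for 18-24 h at 37 °C. Viability by CellTiter-Fluor fluorescence (Ex 405/Em 525) after 30 min; luciferase luminescence (BugLite, 15 min, RT) read afterwards.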
Nrf2 ARE act – activators of Nrf2 (ARE) signaling; Potency, µM (doses to about 46.1 µM), most hits filed as activators; AREc32 ARE-luciferase reporter (MCF7-derived line), luminescence, 24 h; AID 624171; actives 0.31% (n = 410,000); also: nearly all actives have a fitted effect of over 65% in size
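Each well held 1000 AREc32 cells, which were incubated with compound for 24 hr at 37 deg C after overnight attachment, and ARE reporter activity was quantified by firefly luciferase luminescence.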
GALK inh – blocks human galactokinase activity. P51570. Purified GALK, Kinase-Glo residual ATP luminescence. Potency, µM (series often up to 57.5 µM), usual class: inhibitors. actives 0.007% (n = 270,000)
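Kinase-Glo Plus luminescence measured ATP left after a 1 h room-temperature reaction. The reaction used 5 nM GALK, 100 uM galactose and 35 uM ATP at pH 8.0 (20 mM HEPES, 5 mM MgCl2, 60 mM NaCl, 1 mM DTT, 0.01% BSA).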
Nrf2 inh – blocks Nrf2 signaling. A549 ARE-Fluc reporter, luciferase luminescence, 18-24 h. Potency, µM (titrated, usually from 46 µM), usual class: inhibitors. actives 2.1% (n = 360,000). AID 504444; also: nearly all actives have a fitted effect of over 60% in size
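Cells were seeded and rested 2 h, then exposed to compounds for 18-24 h. CellTiter-Fluor was read first as a viability measure. BugLite was added 15 min before the final luminescent read of ARE-luciferase activity in A549 cells.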
TrxR1 substrate – rat thioredoxin reductase 1 substrate activity | O89049 | purified TrxR1 substrate turnover, NADPH consumption readout | Potency, µM (series often up to 114 µM) | actives 0.01% (n = 390,000); also: nearly all actives have a fitted effect of over 50% in size
Target sequence (O89049 whole entry, looked up): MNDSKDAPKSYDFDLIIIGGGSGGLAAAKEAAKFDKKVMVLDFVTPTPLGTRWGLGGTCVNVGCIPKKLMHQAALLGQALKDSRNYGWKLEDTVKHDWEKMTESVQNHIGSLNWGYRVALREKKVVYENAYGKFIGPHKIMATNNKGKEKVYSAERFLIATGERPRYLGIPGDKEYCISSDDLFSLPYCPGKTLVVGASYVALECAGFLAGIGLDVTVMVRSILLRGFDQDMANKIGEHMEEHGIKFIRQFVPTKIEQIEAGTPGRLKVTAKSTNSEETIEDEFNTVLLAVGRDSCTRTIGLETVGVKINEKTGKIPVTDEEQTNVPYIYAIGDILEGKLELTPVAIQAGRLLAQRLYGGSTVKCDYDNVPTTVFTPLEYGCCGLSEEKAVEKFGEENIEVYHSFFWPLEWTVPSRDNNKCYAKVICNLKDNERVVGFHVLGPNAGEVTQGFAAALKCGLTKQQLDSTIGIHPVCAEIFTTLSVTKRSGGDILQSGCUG
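Rat TrxR1, dispensed at 90 nM, was prereduced with 400 uM NADPH (final) for 5 min at ~22 deg C, then incubated with compound 15 min before 400 uM selenite. A first-read NADPH fluorescence drop versus no-compound background flagged substrates.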
rTrxR1 inhibitor – inhibitors of rat thioredoxin reductase 1; recombinant rTrxR1, NADPH fluorescence consumption, selenite substrate; Potency, µM (series often up to 114 µM), usual class: inhibitors; actives 1% (n = 390,000); also: nearly all actives have a fitted effect of over 65% in size
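Rat TrxR1 (90 nM in the dispensed reagent) was pre-reduced with 400 uM NADPH for 5 min at room temperature, then incubated with compound for 15 min. After 400 uM selenite was added, NADPH fluorescence (Ex 340/Em 450 nm) was followed for 8 min.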
Of the large screens only hits and unclear results are named; the others gave an inactive call; ! = not active in a repeat. Calls follow the shape of the dose curve; as a rule, active = well fitted curve in the direction sought with a large enough effect; inconclusive = small, poorly fitted or top-dose-only effect, or another doubt; inactive = no such curve, though single readings can be large; an effect the other way counts as inactive or inconclusive.

CCc1ccc(Nc2nc3c(S(=O)(=O)c4ccc(C)cc4)nnn3c3ccsc23)cc1	Nrf2 inh inconclusive (no result: GALK inh)
CCC12CN3CC(CC)(CN(C1)C3c1ccccn1)C2=O (stereo unspecified)	none (no result: GALK inh)
c1ccc(/N=C2\N=C(Nc3ccccn3)c3ccccc32)nc1	Nrf2 inh inconclusive (no result: GALK inh)
Cc1cccn2c(=O)c(/C=C(\C#N)c3nc4ccccc4s3)c(Oc3ccc(F)cc3)nc12	none (no result: GALK inh)
COc1cccc2c1cc([N+](=O)[O-])c1c(C(=O)O)cc3c(c12)OCO3	A549 viability inconclusive, Nrf2 inh 12µM (no result: GALK inh)
CN1C2CC(OC(=O)[C@H](CO)c3ccccc3)CC1C1OC12 (stereo partly specified)	none (no result: A549 viability, Nrf2 ARE act, GALK inh, Nrf2 inh)
CC(N)[C@H](O)c1ccc(O)c(O)c1 (stereo partly specified)	rTrxR1 inhibitor 18µM (no result: Nrf2 ARE act, GALK inh)
C=C1CCN([C@@H](Cc2ccccc2)C(=O)Nc2ccc(OC)cc2)S(=O)(=O)c2ccccc21	none (no result: GALK inh)
CCOC(=O)CSCCOc1ccc(C=C2C(=O)NC(=O)NC2=O)cc1OC	rTrxR1 inhibitor inconclusive
Cc1cc(C)cc(NC(=O)Cn2cc(C(=O)c3cccs3)c3ccccc32)c1	Nrf2 inh 16µM (no result: GALK inh)
O=C(CSc1nc(-c2cccs2)nc2cc(=O)[nH]n12)Nc1ccc(F)cc1	Nrf2 ARE act inconclusive (no result: GALK inh)
NC(N)=NOCCC(N)C(=O)O (stereo unspecified)	none (no result: A549 viability, Nrf2 ARE act, GALK inh, Nrf2 inh)
COc1ccc(NC2CC(=O)N(C(C)C)C2=O)cc1 (stereo unspecified)	Nrf2 inh inconclusive, rTrxR1 inhibitor 3.5µM
Cc1cc(C=C2C(=O)N(C)C(=S)N(C)C2=O)c(C)n1-c1cccnc1	rTrxR1 inhibitor 20µM
N#CC(C#N)=Cc1ccc(O)c(O)c1	rTrxR1 inhibitor 17µM (no result: GALK inh)
CNC(=O)c1cccn(Cc2cc(C(F)(F)F)cc(C(F)(F)F)c2)c1=O	Nrf2 inh 5.2µM
CC(=O)N1c2ccc(S(=O)(=O)NCC3CCC(C(=O)Nc4cc(C)cc(C)c4)CC3)cc2CC1C (stereo unspecified)	Nrf2 inh 21µM (no result: GALK inh)
COc1ccc(/C=C/c2nc(-c3ccccc3O)n(-c3ccccc3)n2)cc1OC	none (no result: GALK inh)
N#CCCN	none (no result: A549 viability, Nrf2 ARE act, GALK inh, Nrf2 inh)
CCC(=NCCc1ccccc1)c1c(O)n(C)c(=O)n(C)c1=O	Nrf2 inh 21µM
O=[N+]([O-])c1oc2ccc3ccccc3c2c1CCO	A549 viability inconclusive, Nrf2 inh 18µM (no result: GALK inh)
CC(=O)OCC12CC(OC(=O)CC(C)C)C(C)=CC1OC1C(O)C(OC(C)=O)C2(C)C12CO2 (stereo unspecified)	Nrf2 inh 0.021µM (no result: A549 viability, GALK inh)
CCOc1cccc(CC(=O)NCc2ccc3c(c2)CCN3C(=O)c2cccc(C)c2)c1OCC	Nrf2 inh 21µM (no result: GALK inh)
CCNC(=O)[C@H]1O[C@@H](n2cnc3c(N)ncnc32)[C@H](O)[C@H]1O	none (no result: A549 viability, Nrf2 ARE act, GALK inh, Nrf2 inh, TrxR1 substrate)
Cc1ccc(Cn2c(=O)n(CCCCC(=O)NCc3ccccc3Cl)c(=O)c3ccccc32)cc1	Nrf2 inh inconclusive (no result: GALK inh)
COc1ccc(N2C(=O)/C(=C/c3ccc(C)o3)C(=O)NC2=S)c(OC)c1	rTrxR1 inhibitor 14µM
C=C1C=C(C(F)F)n2ncc(C(=O)NCc3ccccc3F)c2N1	rTrxR1 inhibitor inconclusive (no result: A549 viability, Nrf2 ARE act, GALK inh, Nrf2 inh)
O=[N+]([O-])c1ccc(C(c2ccc([N+](=O)[O-])cc2)c2ccc([N+](=O)[O-])cc2)cc1	Nrf2 inh 23µM (no result: GALK inh)
CN1C2CCC1CC(NC(=O)c1nn(C)c3ccccc13)C2 (stereo unspecified)	none (no result: A549 viability, Nrf2 ARE act, GALK inh, Nrf2 inh, TrxR1 substrate)
O=C1NC(=O)N(c2cccc(Br)c2)C(=O)/C1=C/c1ccsc1	rTrxR1 inhibitor 45µM
O=C1NC(=O)N(c2ccccc2)C(=O)/C1=C\c1ccc([N+](=O)[O-])s1	rTrxR1 inhibitor 56µM (no result: GALK inh)
COc1cc(/C=C2/C(=O)NC(=O)N(c3ccc(C)cc3)C2=O)cc(OC)c1OC	rTrxR1 inhibitor inconclusive
CCOC(=O)c1c(/N=C/C2C(=O)NC(=S)NC2=O)sc2c1CCC2	rTrxR1 inhibitor 18µM
O=C(CSC1c2ccccc2-c2ccccc21)N/N=C/c1ccccc1O	A549 viability 21µM, Nrf2 inh 5.2µM
NO	none (no result: A549 viability, Nrf2 ARE act, GALK inh, Nrf2 inh)
Nc1c(C(=O)OCc2ccccc2)c2nc3ccccc3nc2n1Cc1cccs1	A549 viability inconclusive, Nrf2 inh 23µM
CCOc1ccc(CCNC(=O)c2cc3c(-c4ccc(OC)c(OC)c4)nn(C)c3s2)cc1OCC	Nrf2 inh 13µM (no result: GALK inh)
CN(C)C(=O)Nc1cccc(OC(=O)N(C)C)c1	none
Cc1[nH]n(-c2ccccc2)c(=O)c1C(c1ccc([N+](=O)[O-])cc1)c1c(C)[nH]n(-c2ccccc2)c1=O	rTrxR1 inhibitor inconclusive
Cc1ccc(CN(C)C(=O)c2cccc(S(=O)(=O)N3CCN(c4ccccc4)CC3)c2)cc1	Nrf2 inh inconclusive (no result: GALK inh)
Cc1ccc(NC(=O)NCc2ccc3c(c2)CCN3C(=O)c2ccccc2)c(Cl)c1	none (no result: GALK inh, Nrf2 inh)
COc1ccc(-c2cc3nc(C)c(CCC(=O)N4CCN(c5cc(C)ccc5C)CC4)c(C)n3n2)c(OC)c1	Nrf2 inh inconclusive (no result: GALK inh)
O=c1[nH]c(=O)n(CCC2=CCCCC2)c(O)c1/C=N/Nc1cccc2ccccc12	rTrxR1 inhibitor inconclusive
[O]=[Sb]([OH])([OH])[c]1ccccc1	rTrxR1 inhibitor 6.3µM (no result: Nrf2 ARE act, GALK inh)
CN(C)[C@@H]1C(=O)C(C(N)=O)=C(O)[C@@]2(O)C(=O)C3=C(O)c4c(O)cccc4[C@@](C)(O)C3[C@H](O)C12 (stereo partly specified)	Nrf2 inh inconclusive, rTrxR1 inhibitor 32µM! (no result: GALK inh)
CCCCOc1ccc(C(=O)NCCc2csc(-c3ccc(OC)cc3)n2)cc1	none (no result: GALK inh, Nrf2 inh)
Fc1ccc(CCNCc2ccc(Cl)c(Cl)c2)cc1	A549 viability inconclusive, Nrf2 inh 12µM (no result: GALK inh)
COc1ccc(NP2(=O)OCC(C)(N)CO2)cc1 (stereo unspecified)	none (no result: GALK inh)
O=[N+]([O-])c1ccc(Sc2nc3ccccc3o2)c([N+](=O)[O-])c1	rTrxR1 inhibitor 0.63µM
Cc1ccccc1N1C(=O)NC(=O)/C(=C/c2ccc(N3CCOCC3)o2)C1=O	none
CN(C)C1C(=O)C(C(N)=O)=C(O)C2(O)C(=O)C3=C(O)c4c(O)cccc4C(C)(O)C3CC12 (stereo unspecified)	none (no result: GALK inh)
